A short description of assay [1]: NCI Yeast Anticancer Drug Screen. Data for the rad50 strain (AID 155).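 Further: 0% = growth of vehicle-only cultures of the same strain.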 The note with it: S. cerevisiae rad50 strain growth inhibition; at 50.0 µM; stronger effect = higher value. Put shortly: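 Growth of the mutant yeast was measured after compound exposure and referenced to vehicle-treated cultures.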
A short description of assay [2]: NCI Yeast Anticancer Drug Screen. Data for the mec2-1 strain (AID 157). The following applies: S. cerevisiae mec2-1 strain, at 50.0 µM, stronger effect = higher value. Put shortly: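 Vehicle-treated cultures served as reference for growth inhibition of compound-exposed mec2-1 yeast.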
The nature of assay [3]: NCI Yeast Anticancer Drug Screen. Data for the sgs1 mgt1 strain (AID 161).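 Further: 0% = growth of cultures given vehicle only.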 The following applies: S. cerevisiae sgs1 mgt1 strain, at 50.0 µM, stronger effect = higher value. The method, boiled down: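 Test agents were incubated with a DNA-repair-mutant yeast strain. Growth was then read and compared against vehicle-treated controls.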
Assay [4] in a line: NCI Yeast Anticancer Drug Screen. Data for the cln2 rad14 strain (AID 165).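 Further: 0% = growth equal to vehicle treated cultures.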 The note with it: S. cerevisiae cln2 rad14 strain, at 50.0 µM, stronger effect = higher value. Put shortly: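 Each compound was tested on cln2 rad14 yeast. Inhibition of growth was calculated against vehicle-exposed controls.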
A short description of assay [5]: NCI Yeast Anticancer Drug Screen. Data for the bub3 strain (AID 167). The note with it: S. cerevisiae bub3 mutant strain, at 50.0 µM, stronger effect = higher value. Put shortly:
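Whole-cell yeast assay. The mutant strain was incubated with compounds, and growth inhibition was determined by comparison with vehicle-treated cells.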

Assay [6] in a line: NCI Yeast Anticancer Drug Screen. Data for the mlh1 rad18 strain (AID 175). The note with it: S. cerevisiae mlh1 rad18 strain growth inhibition; at 50.0 µM; stronger effect = higher value. Put shortly: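 Vehicle-treated cultures served as the reference for growth inhibition in a yeast strain carrying DNA damage repair alterations exposed to each compound.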

This is part of a sample that, as a whole, favours compounds with a hit. Of some 79,000 tested, about 15% had one in any assay. A number with no mark means an inactive call. Calls of active or inactive are those of the source. No stated cut-off is given here; in the data, active means growth inhibition above about 70%; inactive means the rest.

For `CCOc1ccccc1OCC`, the growth inhibition in assay [1] is 25.1%; in assay [2], -27.2%; in assay [3], -25.9%; in assay [4], 12.3%; in assay [5], -11.2%; in assay [6] it was 21.2%.
As to `CC1(C)CC(=O)C2=C(SC3=C(C2)C(=O)CC(C)(C)S3)S1`, the growth inhibition was -5.75% in assay [1]; -2.5% in assay [2]; 2.8% in assay [3]; -7.25% in assay [4]; -9.85% in assay [5]; -3.3% in assay [6].
As for `c1ccc2c(-c3ccncc3)c3ccccc3cc2c1`, the growth inhibition is 20.8% in assay [1]; 2.6% in assay [2]; 9.45% in assay [3]; 0.45% in assay [4]; 6.5% in assay [5]; 20.3% in assay [6].
For `CCOC(=O)CNCc1cccc(Cl)c1`, the growth inhibition in assay [1] is 5.15%; in assay [2] it was 28.4%; in assay [3] it was 15.4%; in assay [4] it was -0.8%; in assay [5], 28.1%; in assay [6], 24.2%.
As to `c1ccc2c(c1)c1ccccc1c1c3ccccc3c3ccccc3c21`, the growth inhibition in assay [1] was -10.9%; in assay [2], -14.6%; in assay [3] it was -1.05%; in assay [4], -18.6%; in assay [5], 0.65%; in assay [6], -20.1%.
Regarding `COC(=O)NCC(OC(=O)c1cc2c(cc1I)OCO2)C1=CCCCC1` (centres undefined), the growth inhibition in assay [1] was 54.5%; in assay [2], 30.1%; in assay [3], 37.6%; in assay [4], 29.2%; in assay [5], 48.8%; in assay [6] it was 28.8%.
On to `CN(C)n1c(O)c(N=O)sc1=S`, for which the growth inhibition is -30.9% in assay [1]; -6.25% in assay [2]; -7.65% in assay [3]; -25.7% in assay [4]; -10.1% in assay [5]; 5.55% in assay [6].
For the compound `CC1(C)/C(=C/N=O)N(O)C(C)(C)N1O`, the growth inhibition in assay [1] is -26.9%; in assay [2], -34.6%; in assay [3], -43.8%; in assay [4], 5.75%; in assay [5] it was -35.9%; in assay [6], -15.2%.
Regarding `C[N+]1=C(/C=C/c2ccnc3c(O)cccc23)C(C)(C)c2ccccc21`, the growth inhibition was 10% in assay [1]; 11.2% in assay [2]; 2.45% in assay [3]; -60.4% in assay [4]; -6.4% in assay [5]; 8.65% in assay [6].
As to `C/C=C/c1ccc2oc(-c3ccc(OC4OC(C)C(O)C(O)C4O)cc3)c(C)c2c1` (centres undefined), the growth inhibition was 98.9% (active) in assay [1]; 99% (active) in assay [2]; 99.2% (active) in assay [3]; 98.7% (active) in assay [4]; 98.5% (active) in assay [5]; 51.9% in assay [6].
For `C=C(C)CN(C#N)CC(=C)C`, the growth inhibition in assay [1] was -15.2%; in assay [2], 10.6%; in assay [3], 6.35%; in assay [4], -17.2%; in assay [5] it was -3.95%; in assay [6], 3.45%.
Turning to `CC(C)CCCC(C)C1CCC2C3C=C(C(=O)O)C(C)(CCC(=O)O)C3CCC12C` (centres undefined), the growth inhibition was 45% in assay [1]; 32% in assay [2]; 42% in assay [3]; 7.7% in assay [4]; -2.15% in assay [5]; 44.1% in assay [6].
For `NC(=O)c1cccnc1`, the growth inhibition in assay [1] was 15.1%; in assay [2] it was -41.4%; in assay [3], 5.1%; in assay [4] it was -27.2%; in assay [5], -12.9%; in assay [6], 9.95%.
On to `C/C(=N/O)c1ccc[cH-]1.[Fe+2].c1cc[cH-]c1`, for which the growth inhibition was 20.1% in assay [1]; -5.3% in assay [2]; 0.45% in assay [3]; -0.8% in assay [4]; -8.4% in assay [5]; -11.5% in assay [6].
`O=C(Cl)C1C2C=CC(C2)C1C(=O)Cl` (centres undefined): the growth inhibition in assay [1] is 3.1%; in assay [2], -20.4%; in assay [3] it was -2.35%; in assay [4], -9.15%; in assay [5] it was 15.6%; in assay [6], 2.55%.
For `CC(SC(C)C(=O)N/N=C/C=C\c1ccccc1)C(=O)N/N=C\C=C\c1ccccc1` (centres undefined), the growth inhibition is 15.1% in assay [1]; 5% in assay [2]; 1.05% in assay [3]; 7.8% in assay [4]; 4.05% in assay [5]; 33.7% in assay [6].
For the compound `CC(C)CC(=O)CCc1ccccc1`, the growth inhibition is -45% in assay [1]; -19.9% in assay [2]; -46.9% in assay [3]; -6.35% in assay [4]; -29.1% in assay [5]; -3.55% in assay [6].
As for `O=C1c2ccccc2C(=O)c2c3c(cc([N+](=O)[O-])c21)OCO3`, the growth inhibition in assay [1] was -18.2%; in assay [2], 12.1%; in assay [3] it was 9.05%; in assay [4], 25.7%; in assay [5], -3%; in assay [6], -9.75%.
In the case of `Cc1nn(C(=O)c2ccc(Cl)cc2)c2c1C(c1ccccc1)SC(N)=N2` (centres undefined), the growth inhibition was -18.6% in assay [1]; -38% in assay [2]; -5.15% in assay [3]; 6.2% in assay [4]; 18.4% in assay [5]; -3.5% in assay [6].
As to `O=C(O)CS(=O)(=O)CC(=O)O`, the growth inhibition was -10.3% in assay [1]; -11.4% in assay [2]; -10.2% in assay [3]; -6.65% in assay [4]; -23.4% in assay [5]; -12.1% in assay [6].
Turning to `C/C(CC(=O)Nc1ccc([N+](=O)[O-])cc1)=N/N=C(N)N`, the growth inhibition in assay [1] was -4.25%; in assay [2], -16%; in assay [3], -8.6%; in assay [4], 17.1%; in assay [5], -10.8%; in assay [6], 2.6%.
Take `Cc1cc(O)c(C)c(C)c1C`: the growth inhibition in assay [1] was -1.05%; in assay [2], -6.55%; in assay [3], 4.5%; in assay [4], 2.1%; in assay [5] it was -9.85%; in assay [6], 12.1%.
With `CCOC(=O)C1CSCN1C(C)=O` (centres undefined), the growth inhibition in assay [1] is -33.4%; in assay [2], -20.6%; in assay [3] it was -4.3%; in assay [4], -34.5%; in assay [5] it was -11.8%; in assay [6], -21.9%.
As to `O=S(=O)(O)SCC1=NCCCCN1`, the growth inhibition is -2.95% in assay [1]; -5.7% in assay [2]; -6.35% in assay [3]; -9.4% in assay [4]; -14.4% in assay [5]; 0.05% in assay [6].
Take `CCCc1cc(=O)oc2c3c(c4c(c12)OC(C)(C)CC4)O[C@H](C)C(C)C3O` (some centres undefined): the growth inhibition in assay [1] is 24.8%; in assay [2], 11.6%; in assay [3] it was 11.6%; in assay [4], 26.1%; in assay [5] it was 47.6%; in assay [6], 35%.
Regarding `O=C(/C=C/C=C/c1ccccc1)CCc1ccccc1`, the growth inhibition was 6.75% in assay [1]; 17.2% in assay [2]; 24.2% in assay [3]; 30.6% in assay [4]; 16.2% in assay [5]; -29.4% in assay [6].
Take `O=C1C(NS(=O)(=O)c2ccccc2)=C(n2cnc3ccccc32)C(=O)c2ccccc21`: the growth inhibition in assay [1] is 0.75%; in assay [2] it was 4.4%; in assay [3], 12.1%; in assay [4], -1.95%; in assay [5], 1.65%; in assay [6] it was -58.8%.
Take `COCC(C)(c1cn(C)c2ccccc12)c1cn(C)c2ccccc12`: the growth inhibition in assay [1] was -2.5%; in assay [2], -19.2%; in assay [3], -11.4%; in assay [4] it was -17.9%; in assay [5], 5.05%; in assay [6], -10.1%.
Turning to `CC1=NN(c2ccccc2)C(N)C1` (centres undefined), the growth inhibition in assay [1] was 17.7%; in assay [2], 17.7%; in assay [3], 23.3%; in assay [4], 11.5%; in assay [5], 25.4%; in assay [6] it was 13.2%.
Regarding `c1ccc2c(c1)NC(SSC1Nc3ccccc3S1)S2` (centres undefined), the growth inhibition in assay [1] was -2.4%; in assay [2] it was -21.1%; in assay [3], -2.65%; in assay [4], -0.55%; in assay [5] it was -11.1%; in assay [6], 1.65%.
With `N#CC(=C1c2ccccc2-c2ccccc21)c1ccccc1`, the growth inhibition in assay [1] was -14.2%; in assay [2] it was 7.1%; in assay [3] it was -2.35%; in assay [4], -2.65%; in assay [5] it was 2.75%; in assay [6] it was -20.5%.
Take `COC(=O)c1cccnc1F`: the growth inhibition is 3.9% in assay [1]; -15.2% in assay [2]; -14.7% in assay [3]; -1.65% in assay [4]; -30.2% in assay [5]; -2.45% in assay [6].
On to `CS(=O)(=O)C(c1nc2n(c1O)/C(=N/C(=O)Nc1ccc(Cl)cc1)N=N2)c1nc2n(c1O)/C(=N/C(=O)Nc1ccc(Cl)cc1)N=N2`, for which the growth inhibition in assay [1] was -14.9%; in assay [2] it was 4.5%; in assay [3], -8.5%; in assay [4], -16.3%; in assay [5], 1.3%; in assay [6] it was -1.15%.
`O=C1c2ccccc2C(=O)N1n1c(Cc2ccccc2)n[nH]c1=O`: the growth inhibition in assay [1] was -16.1%; in assay [2], -28.2%; in assay [3] it was -41.5%; in assay [4] it was -10.8%; in assay [5] it was -16.5%; in assay [6], -16.2%.
For the compound `O=C(Nc1ccc([N+](=O)[O-])cc1)Oc1c(Cl)cc(Cl)c(Cl)c1[N+](=O)[O-]`, the growth inhibition in assay [1] is 43.6%; in assay [2], -18.7%; in assay [3], 57.2%; in assay [4] it was 25.6%; in assay [5], 2.3%; in assay [6] it was 60.4%.
As to `CN(C)CN1CSC(=S)N(CN(C)C)C1`, the growth inhibition in assay [1] is 20.2%; in assay [2], 37%; in assay [3], 6%; in assay [4], -10.7%; in assay [5] it was -5%; in assay [6], 26.4%.
Consider `CC(=O)OCN(C)C=O`, for which the growth inhibition in assay [1] was 25.9%; in assay [2], 11.3%; in assay [3], 18.7%; in assay [4], 14.5%; in assay [5], 11.1%; in assay [6], 19.6%.
As to `O=c1cc(-c2ccccc2)oc2c(-c3cc(Cl)cc4c(=O)cc(-c5ccccc5)oc34)cc(Cl)cc12`, the growth inhibition in assay [1] was -6.65%; in assay [2] it was 23.4%; in assay [3], 13.7%; in assay [4] it was -3.1%; in assay [5] it was -2.2%; in assay [6] it was 79.3% (active).
On to `O=c1[nH]cc(Cl)cc1Cl`, for which the growth inhibition in assay [1] was 0.05%; in assay [2], 3.85%; in assay [3], -4%; in assay [4], -8.35%; in assay [5], 2.3%; in assay [6], -1.45%.

The values are drawn from PubChem BioAssay (NCI).
